Mtb hypoxia rep: reduces hypoxia-regulated biosensor signal in M. tuberculosis. M. tuberculosis hypoxia-regulated fluorescent reporter, fluorescence. fluorescence inhibition, % (concentration not given with the values). hit rate 0.1% among 300,000. AID 1159583; in the data active means fluorescence inhibition mostly above about 23%, no sharp cut-off; inactive means mostly below about 17%
3CLpro inhibitor: SARS-CoV 3CLpro protease inhibition; P0C6X7; recombinant SARS-CoV 3CLpro, quenched FRET peptide cleavage; inhibition, % at 6 µM; hit rate 0.14% among 290,000; AID 1706; in the data active means inhibition above about 12%
VHR inh abs: blocks human VHR1 dual specificity phosphatase | P51452 | inhibition, % at 13.3 µM | recombinant VHR phosphatase, pNPP absorbance | hit rate 0.52% among 290,000; in the data active means inhibition above about 50%
Target sequence (P51452 whole entry, looked up): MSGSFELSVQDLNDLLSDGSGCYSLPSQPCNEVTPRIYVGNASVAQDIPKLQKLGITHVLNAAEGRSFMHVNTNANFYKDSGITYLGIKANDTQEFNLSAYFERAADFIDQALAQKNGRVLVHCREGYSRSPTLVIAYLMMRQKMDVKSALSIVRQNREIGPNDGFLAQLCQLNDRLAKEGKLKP
CCHF vOTU inh: CCHFV vOTU protease inhibition; Pep-AMC fluorescence; inhibition, % at 11.5 µM; AID 651958; hit rate 0.55% among 370,000; in the data active means inhibition above about 30%; further: 0% = vehicle wells with enzyme and 100% = no enzyme wells
SSB-PriA inh: K. pneumoniae PriA-SSBct interaction inhibition. hit rate 0.6% among 430,000. AID 1272365. inhibition, % at 33 µM. AlphaScreen SSBct-PriA binding, biotinylated peptide; in the data active means inhibition mostly above about 37%, no sharp cut-off; inactive means mostly below about 20%;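 further: plate controls were negative control peptide for no effect and reference peptide for full effect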
An asterisk follows results filed as active; i = inactive; nt = no result given; ! = not active in a repeat. The list is not random: actives were taken first. Their share in the collection is about 1.3%.

SMILES	Mtb hypoxia rep	3CLpro inhibitor	VHR inh abs	CCHF vOTU inh	SSB-PriA inh
CCOC(=O)c1c(C)[nH]c(C2=NNC(=Nc3ccccc3OC)SC2)c1C	-5	3	16	-7	54*
CC(C)=NNc1ncnc2nc[nH]c12	nt	nt	nt	2	50*
CN(C)/C=N\n1cnc2nccnc2c1=O	nt	nt	nt	nt	0
CCCN(CCC)c1ccc(C(=S)N2CCOCC2)cc1	nt	nt	nt	nt	37*
O=C(NCCN1CCOCC1)c1ccc(Cl)c(S(=O)(=O)N2CCCCCC2)c1	8	2	17	21	-3
COc1cc(NC(=O)NCCc2ccoc2)cc(OC)c1OC	nt	nt	nt	nt	-4
O=C(NCc1ccc(F)cc1)C1CC(=O)N(C2CCCCCCC2)C1 (stereo not given)	17	3	56*	1	-5
CC(C)c1cc(=O)[nH]c(-n2nc(C3CC3)cc2NC(=O)c2ccccc2C(F)(F)F)n1	nt	nt	nt	nt	-7
Cc1ccc(C)c(S(=O)(=O)N2CCC(c3nnc(C4CC4)o3)CC2)c1	nt	nt	nt	nt	-16
COc1ccc(N(CC(=O)N/N=C/c2cccnc2)S(=O)(=O)c2ccccc2)c(OC)c1	nt	-2	53*	-3	nt
O=C(CN1C(=O)COc2ccccc21)NCCN1CCCC1	5	0	50*	5	-4
COc1cccc(NC(=S)NN=C2CC(C)(C)Oc3ccc(O)cc32)c1	14	nt	nt	nt	40*
O=C(Nc1nnc(C2CCCO2)o1)C(c1ccccc1)c1ccccc1 (stereo not given)	nt	nt	nt	nt	84*
Cc1cccc(NC(=O)CCNC(=O)c2ccco2)c1	4	2	51*	-1	-1
O=C(CS(=O)(=O)c1ccc(F)cc1)NCCS(=O)(=O)c1ccccc1	-10	-1	-12	-14	58*
O=S(=O)(C1CCCCC1)C1CN(S(=O)(=O)CCOc2ccccc2)C1	nt	nt	nt	nt	7
CCOC(=O)CSc1ncc(-c2ccccc2)n1-c1cccc(C(F)(F)F)c1	nt	nt	nt	nt	0
C[C@@H]1CCCCO[C@H](CN(C)C(=O)Cc2ccccc2)[C@H](C)CN([C@@H](C)CO)C(=O)c2cc(NC(=O)Nc3ccc(F)cc3)ccc2O1	nt	nt	nt	10	nt
CCCc1cc(=O)[nH]c(-n2nc(C)cc2NC(=O)C(C)(C)CCl)n1	nt	nt	nt	nt	44*
Cn1nc(C(=O)N2CCN(c3nc(-c4ccsc4)cs3)CC2)ccc1=O	nt	nt	nt	nt	0
COc1cc(NC(=O)COC(=O)CNC(=O)c2ccc(C)s2)cc(OC)c1	6	3	31	1	-4
OCCN(Cc1cccnc1)Cc1ccccn1	nt	nt	nt	0	42*
O=C(CCCSc1ccc(NC(=O)c2ccco2)nn1)Nc1ccc2c(c1)OCCO2	nt	nt	nt	nt	-15
O=C(Cn1cncn1)NN=Cc1cc([N+](=O)[O-])ccc1O	12	nt	nt	nt	40*
COc1ccc(C)cc1NC(=O)Nc1ccc(Nc2cc(-n3cccn3)nc(C)n2)cc1	nt	nt	nt	nt	-14
SMILES	Mtb hypoxia rep	3CLpro inhibitor	VHR inh abs	CCHF vOTU inh	SSB-PriA inh
O=C(O)C1CCC(CNCc2ccccc2Cl)CC1 (stereo not given)	nt	1	52*	-7	1
CCCN(CCC)S(=O)(=O)c1ccc(C(=O)NCc2n[nH]c(=S)n2-c2ccc(Cl)c(Cl)c2)cc1	-4	4	2	16	45*!
Cc1ccc(-n2c(Cc3cccs3)nnc2SCC(=O)Nc2ccc3c(c2)OCO3)cc1	nt	nt	nt	nt	62*
COc1ccc(C=NNc2ccc(S(=O)(=O)Nc3ccccc3C(=O)O)cc2[N+](=O)[O-])c(OC)c1	16	nt	nt	nt	46*
COC(=O)C1=C(C)N(Cc2ccccc2)C(=NCCc2c[nH]c3ccccc23)N[C@H]1c1ccccc1	nt	nt	nt	nt	47*
COc1cccc(NC(=O)NCC(c2ccsc2)N2CCN(C)CC2)c1OC (stereo not given)	nt	nt	nt	nt	-7
Cc1cc2ccccn2c1C(=O)c1ccc(N/N=C/c2ccc(C(=O)O)cc2)c([N+](=O)[O-])c1	nt	3	83*	-1	i
O=C(CCc1csc2nc(-c3ccccc3)cn12)N1CCN(c2ccccc2F)CC1	nt	nt	nt	nt	1
CC(=O)Nc1cccc(NC(=O)CSc2nc(CC(=O)NC3CCCC3)cs2)c1	nt	nt	nt	nt	0
O=C(O)c1ccccc1NS(=O)(=O)c1ccc(NN=Cc2ccc(O)c(O)c2)c([N+](=O)[O-])c1	8	nt	nt	nt	44*
CCOc1ccc2nc(NC(=O)c3ccccc3Br)sc2c1	nt	nt	nt	nt	-8
CCN(CC)c1ccc2cc3ccc(N)cc3[n+](-c3ccccc3)c2c1	nt	nt	nt	nt	117*
CSc1ccc([C@@H](O)CNC(=O)c2csc(-c3ccccc3)n2)cc1	nt	nt	nt	nt	-7
O=C(Cn1ncc2c([nH]c3ccccc32)c1=O)N1CCN(c2ccc(F)cc2)CC1	11	-4	51*	7	-9
Cn1c(=O)c(C(=O)c2ccccc2)nc2ccccc21	nt	-2	52*	3	-2
COc1ccc(NC(=S)N/N=C2\CC(C)(C)Oc3ccc(OC)cc32)cc1	nt	4	17	3	nt

Screening data as filed in PubChem BioAssay.
